A number with no mark means an inactive call. Results filed as inconclusive are left out. The source made the active and inactive calls. Unless noted, calls come from the whole dose curve; as a rule, active = well fitted curve in either direction with a large enough effect (not every such curve was filed as active); inconclusive = small, poorly fitted or top-dose-only effect, or another doubt; inactive = flat fitted curve, though single readings scatter.
What was measured:
[1] = biological target: Lysosomal acid glucosylceramidase (Homo sapiens) (UniProt P04062); test: Glucocerebrosidase-p2 (AID 348; in the data active = potency below about 10 µM; note: potency is the fitted concentration of half-maximal effect); details: purified GBA, blue fluorogenic substrate, 40 min
How it was run: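 Normal human glucocerebrosidase (0.2 nM) with blue fluorogenic substrate (80 uM final) in citrate/phosphate pH 5.9 with 10mM sodium taurocholate, 0.01% tween-20; 40 min RT, NaOH/glycine stop; fluorescence Ex 365/Em 440; AC50 from a titration from 0.6 nM upwards.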

[2] = AP1 Signaling Pathway (AID 357); details: ME-180 AP-1-bla reporter, EGF-induced, beta-lactamase ratio, 5 h; at 7.69 µM (top of the series) unless noted;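 note: ME-180 reporter cells stimulated with EGF at its EC50 level; % is set by controls: 0 for no effect and ±100 for the full control effect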
How it was run: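 Beta-lactamase reporter under AP-1 response element, ME-180 background. Stimulus: EC50 EGF. Compound exposure 5 h, 37 °C. Detection: CCF4, 2.5 h RT, 460/530 nm. Values: AC50 from titration.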

[3] = biological target: Cytochrome P450 1A2 (Homo sapiens) (UniProt P05177); test: p450-cyp1a2 (AID 410; calls by dose curve; note: potency is the fitted concentration of half-maximal effect); details: recombinant CYP1A2, luciferin-ME demethylation, luminescence; series mostly up to 11.4 µM
How it was run: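 O-Demethylation of luciferin 6' methyl ether by human CYP1A2 is monitored as luciferase luminescence. Substrate sits at Km (100uM); enzyme is 20nM. Values are scaled to 57 uM furafylline as maximal inhibition.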

[4] = NFAT Signaling Pathway (AID 444); details: Jurkat NFAT-bla M1, carbachol, beta-lactamase ratio, 5 h; at 7.69 µM (top of the series) unless noted;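 note: carbachol stimulus at about its EC50 of 1 µM final; % is set by controls: 0 for no effect and ±100 for the full control effect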
How it was run: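 Jurkat cells carrying an NFAT-driven β-lactamase reporter and co-transfected muscarinic M1 receptor were treated with compound plus carbachol (1 uM final, an EC50 level) for 5 h at 37 °C. CCF4 loading followed for 1 h at RT; 460/530 nm ratio gave %activity.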

[5] = Stat Signaling Pathway (AID 446); details: ME-180 (cervical carcinoma) SIE beta-lactamase reporter, IL-6 stimulated, 5 h; at 7.69 µM (top of the series) unless noted;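 note: ME-180 cervical cancer cells given 40 pM IL-6 alongside compound; SIE-controlled beta-lactamase reporter measured as 460/530 nm FRET emission ratio; % is set by controls: 0 for no effect and ±100 for the full control effect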
How it was run: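 Overnight-plated ME-180 cells bearing a STAT Inducible Element beta-lactamase reporter; 5 h co-exposure to compound and 40 pM IL-6; values normalized to 300 pM IL-6 and 125 nM JAK inhibitor controls.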

[6] = biological target: Glucocorticoid receptor (Homo sapiens) (UniProt P04150); test: GR-GFP Redistribution (AID 450;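 active = compounds whose dose series gives a full or clear partial fitted curve of increased nuclear translocation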; note: potency is the fitted concentration of half-maximal effect); details: U2OS GR-GFP nuclear translocation, laser cytometry, 2 h
[7] = biological target: Glucocorticoid receptor (Homo sapiens) (UniProt P04150); test: GR-EFC Redistribution (AID 451; calls by dose curve; note: potency is the fitted concentration of half-maximal effect); details: CHO-K1 GR-EFC translocation, beta-gal luminescence, 2 h
How it was run: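 CHO-K1 cells stably expressing nuclear-localized β-gal enzyme acceptor and GR fused C-terminally to the enzyme donor fragment; ligand-driven nuclear translocation restores β-gal by complementation. Compounds titrated up to 46 uM final, 2 h at 37 °C; luminescence read.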

[8] = biological target: 3',5'-cyclic-AMP phosphodiesterase 4B (Homo sapiens) (UniProt Q07343); test: qHTS Assay for Inhibitors of PDE-IV (AID 607; active = well fitted activation curve with a large enough effect in the main read-out, with a control signal flat, not every such curve was filed as active; note: % of control where 0% means no effect); details: HEK293 ACTOne CNG channel cells, membrane potential fluorescence; series mostly up to 22.9 µM
How it was run: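 Live HEK293 cells with a modified cyclic nucleotide-gated (CNG) channel report intracellular cAMP via membrane-potential dye fluorescence (ex 535/em 590 nm). Endogenous PDE-IV was targeted. Compounds were tested at up to 22.9 uM final; RO 20-1724 100 uM served as control.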

[9] = biological target: Cytochrome P450 3A4 (Homo sapiens) (UniProt P08684); test: qHTS Assay for Inhibitors and Substrates of Cytochrome P450 3A4 (AID 884; active = well fitted curve in the direction sought with a large enough effect; an effect the other way counts as inactive or inconclusive; note: potency is the fitted concentration of half-maximal effect; nearly all actives have a fitted effect of over 50% in size); details: recombinant CYP3A4, Luciferin-PPXE luminescence; series mostly up to 57.1 µM
How it was run: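 Luminescent readout of luciferin produced by CYP3A4 (20 nM) dealkylation of Luciferin-PPXE, 25 uM (its KM). NADPH-driven reaction ran 60 min at RT after 10 min compound preincubation; data scaled to 57 uM ketoconazole as 100% inhibition.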

[10] = biological target: Cytochrome P450 3A4 (Homo sapiens) (UniProt P08684); test: qHTS Assay for Activators of Cytochrome P450 3A4 (AID 885; active = well fitted curve in the direction sought with a large enough effect; an effect the other way counts as inactive or inconclusive; note: nearly all actives have a fitted effect of over 65% in size); details: recombinant CYP3A4, Luciferin-PPXE luminescence, 60 min; series mostly up to 11.4 µM
How it was run: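 Using 20nM recombinant human CYP3A4 in potassium phosphate (200mM), substrate Luciferin-PPXE at 25uM, luminescent luciferin detection followed a 60-min RT NADPH reaction; data scaled to 57 uM ketoconazole.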

[11] = biological target: Cytochrome P450 2C19 (Homo sapiens) (UniProt P33261); test: qHTS Assay for Inhibitors and Substrates of Cytochrome P450 2C19 (AID 899; active = well fitted curve in the direction sought with a large enough effect; an effect the other way counts as inactive or inconclusive; note: potency is the fitted concentration of half-maximal effect; nearly all actives have a fitted effect of over 60% in size); details: recombinant CYP2C19, luciferin-H EGE luminescence; series mostly up to 11.4 µM
How it was run: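 NADPH-dependent conversion of Luciferin-H EGE (10uM, at KM) by 5nM enzyme in 50mM KPO4, 60 min at 37C following 10 min compound preincubation. Stopped with luciferin detection buffer; luminescence read after 20 min.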

[12] = biological target: Cytochrome P450 2C9 (Homo sapiens) (UniProt P11712); test: qHTS Assay for Inhibitors and Substrates of Cytochrome P450 2C9 (AID 883; active = well fitted curve in the direction sought with a large enough effect; an effect the other way counts as inactive or inconclusive; note: potency is the fitted concentration of half-maximal effect; nearly all actives have a fitted effect of over 60% in size); details: recombinant CYP2C9, luciferin-H luminescence, 60 min; series mostly up to 11.4 µM
How it was run: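 A luminogenic readout tracked human CYP2C9 (10nM) converting deoxyluciferin (100uM, at KM) in 25mM KPO4 during 60 min at 37C with regenerated NADPH. Values normalized to 57uM sulphaphenazole as complete inhibition.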

Cytochrome P450 1A2 (Homo sapiens), sequence (P05177 whole entry, looked up): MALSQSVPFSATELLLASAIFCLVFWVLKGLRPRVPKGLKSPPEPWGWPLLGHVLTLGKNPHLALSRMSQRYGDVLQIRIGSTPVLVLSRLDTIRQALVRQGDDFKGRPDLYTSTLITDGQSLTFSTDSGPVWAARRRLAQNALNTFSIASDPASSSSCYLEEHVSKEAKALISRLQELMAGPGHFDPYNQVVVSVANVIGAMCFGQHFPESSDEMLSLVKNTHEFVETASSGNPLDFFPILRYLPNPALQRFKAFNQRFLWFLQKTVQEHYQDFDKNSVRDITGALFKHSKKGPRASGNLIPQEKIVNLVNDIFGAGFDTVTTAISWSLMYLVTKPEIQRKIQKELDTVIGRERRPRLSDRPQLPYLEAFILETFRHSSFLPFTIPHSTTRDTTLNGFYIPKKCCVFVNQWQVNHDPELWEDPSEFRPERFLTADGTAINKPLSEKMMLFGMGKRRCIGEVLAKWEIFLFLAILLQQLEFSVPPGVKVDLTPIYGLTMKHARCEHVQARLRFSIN
Lysosomal acid glucosylceramidase (Homo sapiens), sequence (P04062 whole entry, looked up): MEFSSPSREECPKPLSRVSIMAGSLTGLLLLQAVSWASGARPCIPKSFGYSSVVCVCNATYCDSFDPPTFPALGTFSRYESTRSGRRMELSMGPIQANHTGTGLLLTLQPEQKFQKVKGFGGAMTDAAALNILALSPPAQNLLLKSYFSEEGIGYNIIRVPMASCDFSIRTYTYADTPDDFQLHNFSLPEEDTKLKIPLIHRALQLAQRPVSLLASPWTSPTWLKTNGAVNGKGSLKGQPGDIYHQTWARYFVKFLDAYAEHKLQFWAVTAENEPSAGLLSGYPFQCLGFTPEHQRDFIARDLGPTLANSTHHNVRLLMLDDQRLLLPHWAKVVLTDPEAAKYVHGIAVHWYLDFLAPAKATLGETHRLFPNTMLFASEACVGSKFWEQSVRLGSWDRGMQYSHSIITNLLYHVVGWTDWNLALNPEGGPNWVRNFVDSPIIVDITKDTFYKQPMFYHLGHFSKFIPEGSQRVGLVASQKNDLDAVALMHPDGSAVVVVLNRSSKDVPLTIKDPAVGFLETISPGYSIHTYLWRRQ
Glucocorticoid receptor (Homo sapiens), sequence (P04150 whole entry, looked up, the tested form may be a part): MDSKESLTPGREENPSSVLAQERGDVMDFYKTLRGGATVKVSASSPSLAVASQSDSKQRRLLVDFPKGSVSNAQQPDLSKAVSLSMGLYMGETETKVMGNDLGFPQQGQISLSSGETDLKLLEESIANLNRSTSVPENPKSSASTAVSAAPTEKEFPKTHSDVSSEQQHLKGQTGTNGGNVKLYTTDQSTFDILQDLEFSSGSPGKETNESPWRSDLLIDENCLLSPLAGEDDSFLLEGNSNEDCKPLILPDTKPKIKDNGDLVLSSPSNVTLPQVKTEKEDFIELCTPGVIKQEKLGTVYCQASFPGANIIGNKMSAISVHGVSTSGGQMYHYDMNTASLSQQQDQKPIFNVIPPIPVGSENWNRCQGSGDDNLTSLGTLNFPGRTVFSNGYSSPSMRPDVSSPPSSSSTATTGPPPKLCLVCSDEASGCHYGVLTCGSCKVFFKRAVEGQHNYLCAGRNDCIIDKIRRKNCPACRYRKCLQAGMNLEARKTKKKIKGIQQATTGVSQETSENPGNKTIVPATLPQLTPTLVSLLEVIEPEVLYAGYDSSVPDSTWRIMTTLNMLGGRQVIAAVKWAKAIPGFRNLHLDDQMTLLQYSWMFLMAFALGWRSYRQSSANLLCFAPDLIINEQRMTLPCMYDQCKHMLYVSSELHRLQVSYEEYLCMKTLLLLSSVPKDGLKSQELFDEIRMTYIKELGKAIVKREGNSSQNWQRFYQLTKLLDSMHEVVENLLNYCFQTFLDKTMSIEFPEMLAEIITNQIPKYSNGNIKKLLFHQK
3',5'-cyclic-AMP phosphodiesterase 4B (Homo sapiens), sequence (Q07343 whole entry, looked up): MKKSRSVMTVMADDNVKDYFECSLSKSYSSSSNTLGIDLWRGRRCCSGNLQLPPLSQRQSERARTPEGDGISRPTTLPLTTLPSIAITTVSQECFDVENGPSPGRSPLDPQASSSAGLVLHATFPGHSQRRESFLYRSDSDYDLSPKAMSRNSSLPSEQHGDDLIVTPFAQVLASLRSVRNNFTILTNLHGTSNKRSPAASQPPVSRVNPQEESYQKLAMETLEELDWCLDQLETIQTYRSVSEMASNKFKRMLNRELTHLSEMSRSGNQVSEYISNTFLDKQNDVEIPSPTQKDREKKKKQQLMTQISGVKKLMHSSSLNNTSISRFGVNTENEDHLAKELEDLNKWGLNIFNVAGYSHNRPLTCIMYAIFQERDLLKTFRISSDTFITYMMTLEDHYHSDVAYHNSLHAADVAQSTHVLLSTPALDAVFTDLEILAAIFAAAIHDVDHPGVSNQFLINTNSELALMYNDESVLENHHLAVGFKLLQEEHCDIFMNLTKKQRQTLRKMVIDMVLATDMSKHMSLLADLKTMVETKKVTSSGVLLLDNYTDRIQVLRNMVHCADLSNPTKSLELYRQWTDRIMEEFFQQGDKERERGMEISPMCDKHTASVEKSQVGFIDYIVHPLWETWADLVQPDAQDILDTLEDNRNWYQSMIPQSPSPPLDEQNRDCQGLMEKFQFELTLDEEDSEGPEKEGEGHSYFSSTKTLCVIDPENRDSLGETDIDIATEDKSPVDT
Cytochrome P450 3A4 (Homo sapiens), sequence (P08684 whole entry, looked up): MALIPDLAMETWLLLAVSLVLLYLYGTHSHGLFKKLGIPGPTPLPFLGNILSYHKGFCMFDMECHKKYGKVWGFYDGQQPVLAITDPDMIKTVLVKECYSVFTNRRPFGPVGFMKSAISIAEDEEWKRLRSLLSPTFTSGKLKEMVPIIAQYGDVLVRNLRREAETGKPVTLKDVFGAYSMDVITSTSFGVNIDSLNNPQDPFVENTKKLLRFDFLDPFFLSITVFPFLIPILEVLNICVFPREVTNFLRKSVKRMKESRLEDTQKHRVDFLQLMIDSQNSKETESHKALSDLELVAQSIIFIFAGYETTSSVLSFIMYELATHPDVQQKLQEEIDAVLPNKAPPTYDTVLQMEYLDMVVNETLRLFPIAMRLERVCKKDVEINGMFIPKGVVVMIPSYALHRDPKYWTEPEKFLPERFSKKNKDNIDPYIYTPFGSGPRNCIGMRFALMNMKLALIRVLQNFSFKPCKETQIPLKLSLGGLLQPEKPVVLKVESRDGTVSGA
Cytochrome P450 2C19 (Homo sapiens), sequence (P33261 whole entry, looked up): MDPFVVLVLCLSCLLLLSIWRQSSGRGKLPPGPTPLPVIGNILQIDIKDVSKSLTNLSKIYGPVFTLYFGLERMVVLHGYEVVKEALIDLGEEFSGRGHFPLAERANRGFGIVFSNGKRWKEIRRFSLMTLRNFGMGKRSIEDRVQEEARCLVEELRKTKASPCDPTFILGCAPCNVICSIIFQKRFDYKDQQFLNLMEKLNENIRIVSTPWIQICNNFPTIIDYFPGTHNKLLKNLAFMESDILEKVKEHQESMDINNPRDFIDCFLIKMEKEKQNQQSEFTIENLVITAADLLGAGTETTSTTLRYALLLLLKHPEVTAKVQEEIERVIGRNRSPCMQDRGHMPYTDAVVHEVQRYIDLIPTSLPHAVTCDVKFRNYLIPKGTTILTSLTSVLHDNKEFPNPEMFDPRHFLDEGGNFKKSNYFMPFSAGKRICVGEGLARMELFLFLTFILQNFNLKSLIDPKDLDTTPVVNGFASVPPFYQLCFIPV
Cytochrome P450 2C9 (Homo sapiens), sequence (P11712 whole entry, looked up): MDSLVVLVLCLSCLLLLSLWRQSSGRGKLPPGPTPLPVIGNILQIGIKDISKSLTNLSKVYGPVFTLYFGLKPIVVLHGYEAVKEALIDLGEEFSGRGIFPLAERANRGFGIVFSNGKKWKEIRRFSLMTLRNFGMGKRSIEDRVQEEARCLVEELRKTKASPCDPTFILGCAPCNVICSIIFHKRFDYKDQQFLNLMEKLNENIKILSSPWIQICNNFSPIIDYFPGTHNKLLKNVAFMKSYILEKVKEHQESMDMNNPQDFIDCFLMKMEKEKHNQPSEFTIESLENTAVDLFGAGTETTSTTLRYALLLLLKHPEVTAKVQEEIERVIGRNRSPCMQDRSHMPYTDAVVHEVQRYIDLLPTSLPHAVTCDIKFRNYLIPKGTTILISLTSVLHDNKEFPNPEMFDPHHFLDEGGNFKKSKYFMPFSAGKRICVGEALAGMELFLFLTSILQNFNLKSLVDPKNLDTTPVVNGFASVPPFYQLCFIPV

| Compound | Potency [1] [µM] | activity change, negative = inhibition [2] [%] | Potency [3] | activity change, negative = inhibition [4] [%] | activity, negative = inhibition [5] [%] | Potency [6] [µM] | Potency [7] [µM] | Potency [8] | Potency [9] | Potency [10] | Potency [11] | Potency [12] |
| --- | --- | --- | --- | --- | --- | --- | --- | --- | --- | --- | --- | --- |
| CN(CCc1ccccn1)c1ccc2c(c1)C(=O)c1ccccc1-2 | > 2.29 | 7.03 | 0.158 µM (active) | 0.0317 | -7.39 | > 46 | > 9.22 | inactive | 3.16 µM (active) | inactive | 2.51 µM (active) |  |
| NCOC(=O)Cc1ccc(Br)cc1 | > 11.4 | 2.56 | 0.2 µM (active) | 11 | 5.96 | > 46 | > 9.22 | inactive |  |  |  |  |
| COCCn1c(=O)c(-c2cccs2)nc2cnc(Oc3ccc(OC)cc3)nc21 | > 11.4 | -1.43 | 2.51 µM (active) | 15.8 | 11.7 | > 9.22 | > 46 | inactive | 0.794 µM (active) | inactive |  | 5.01 µM (active) |

— PubChem BioAssay (NCATS)
